Rows were chosen to be rich in hits. Some 3.5% of all compounds tested hit in one or more screens of this group.
mHTT-CaM PPI inh: mutant huntingtin-calmodulin interaction inhibitors – biochemical, AlphaScreen, primary screen; AID 1671202, 2021; P42858; hit rate 3.6% among 190,000; AlphaScreen His-mHTT/GST-CaM binding, luminescence; inhibition, % at 15 µM;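 also: 0% = both proteins with DMSO and 100% = one protein alone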
Pf apPOL block: Pf-apPOL inhibitors, biochemical, fluorescence. Recombinant Pf-apPOL, molecular beacon fluorescence, 1.5 h. inhibition, % at 10 µM. hit rate 0.25% among 210,000
An asterisk follows results filed as active; x = no result given; ! = not active in a repeat. Rule as the data show it: active = inhibition above about 50%; inactive = the rest.

SMILES	mHTT-CaM PPI inh	Pf apPOL block
CC1(C)CC(=O)C2=C(C1)Nc1ccccc1NC2c1c[nH]c2ccccc12 (stereo unspecified)	3	7
COc1ccc(-c2c3c(=O)n(C)c(=O)n(C)c3cn2-c2ccccc2N)cc1	15	7
O=C(Nc1ccccc1C(=O)Nc1cccnc1)c1ccccc1	-3	51*!
CC(=NCCN1CCOCC1)c1c(C(F)(F)F)[nH]n(-c2nc3ccccc3s2)c1=O	2	-1
CC(=O)N1CCC(c2cnn(-c3cccc(C)c3)c2)CC1	100*	1
CC(=O)N1CCc2cc(Br)cc(S(=O)(=O)CCC(=O)NC3CCCCCC3)c21	1	0
Cc1cccc(C(=O)N2CCN(C(=O)c3cccc(C)c3)CC2)c1	-11	0
O=C1NC(=Nc2ccc(F)cc2)S/C1=C/c1cccs1	12	1
COc1ccc(C)cc1C1=C/C(=C\c2ccc(C)o2)C(=O)O1	61*	3
Cc1ccc(C(=O)N2CCC(Oc3cc(N4CCCC4)ncn3)C2)s1 (stereo unspecified)	4	-4
CCS(=O)(=O)c1ccc(-c2nnc(NC(=O)C3CCCN(S(C)(=O)=O)C3)o2)cc1 (stereo unspecified)	-1	-1
CCN1CCCC1CNC(=O)c1c[nH]c2ccc(S(=O)(=O)N(CC)CC)cc2c1=O (stereo unspecified)	9	-10
Cc1nc(C(=O)Nc2ccc(OC(F)(F)F)cc2)c(C)o1	-13	-7
O=C(O)C1Nc2c(Cl)cc(Cl)cc2C2C=CCC12 (stereo unspecified)	95*	x
COc1cc(NC(=O)c2cc3c(CO)cnc(C)c3oc2=Nc2ccccc2)cc(OC)c1	-2	-2
CCOC(=O)C1CCN(c2nc(-c3ccc(C)cc3)nnc2C)CC1	15	-3
c1ccc(-c2csc(NCc3ccco3)n2)nc1	99*	-18
O=C(COc1ccc(F)cc1)N1CCCC(c2ccnc(-c3ccccc3)n2)C1 (stereo unspecified)	73*	-1
Nc1ccccc1NCCOc1ccccc1	79*	2
C=CCOc1ccccc1/C=C1/C(=O)N(c2ccc(Cl)c(Cl)c2)N=C1C	1	20
CCN(CC)CCCNC(=O)C1CCN(c2nc3cccnc3s2)CC1	-2	0
Cc1[nH]nc(SCC(=O)Nc2cc(Br)ccc2O)c1[N+](=O)[O-]	52*	1
Cc1ccc(NC(=O)c2ccc(NCCN)c([N+](=O)[O-])c2)cc1Cl	54*	0
Cc1cc(C)nc(SCCCn2c(=O)[nH]c3ccccc32)n1	18	-2
Cc1ccc(C)c(C2=NN(C(=O)CN3CCOCC3)C(c3ccccc3C)C2)c1 (stereo unspecified)	85*	-4
SMILES	mHTT-CaM PPI inh	Pf apPOL block
COc1cc(/C=C2/SC(c3ccc(C)cc3)=NC2=O)cc(OC)c1OC	-3	0
OC[C@@H]1[C@@H](c2ccccc2)C(c2ccccc2)=NN1c1ccccc1	-21	-4
Cc1ccc(-n2cnc3cc(C(=O)NCc4ccco4)ccc32)c(C)c1	13	27
Cc1onc(-c2ccccc2Cl)c1C(=O)Nc1nnc(-c2cccs2)o1	82*	-146
COc1cccc(-c2nc(C3CCN(C(=O)c4cccc(C(F)(F)F)c4)CC3)no2)c1	33	-2
CC(C)CN1CCC(C(=O)N2CCN(Cc3ccc4c(c3)OCO4)CC2)CC1	-2	-4
COc1ccc(Nc2cc(N3CCOCC3)c3noc4c3c2C(=O)c2ccccc2-4)cc1	43	1
Cn1c(Cl)cnc1C1CC(c2cc(Cl)ccc2O)=NN1 (stereo unspecified)	67*	3
COc1cc(OC)c(CNc2ccc3c(c2)CCC3)cc1Br	85*	1
CCN(CC)c1ccc(N=C2C=CC(=O)c3ccccc32)c(C)c1	x	0
O=C(NC(c1cccc([N+](=O)[O-])c1)c1cc(Cl)c2cccnc2c1O)c1cccnc1 (stereo unspecified)	79*	-6
CCc1ccc(-c2noc(CN3C(=O)COc4ccccc43)n2)cc1	-10	-4
O=C(Cc1c[nH]c2ccccc12)N(Cc1cccs1)C1(C(=O)NC2CCCCC2)CCCCC1	1	0
COc1ccc(OC)c(C2C=C(c3cccc(Br)c3)Nc3nnnn32)c1 (stereo unspecified)	56*	9
O=C1C(Nc2cc(F)cc(F)c2)=C(N2CCOCC2)C(=O)c2ccccc21	19	-8
Nc1cc(Cl)c(Oc2cccc(Cl)c2Cl)cc1[N+](=O)[O-]	97*	-3
COc1ccc(C2C3=C(Nc4ncnn42)c2ccccc2OC3c2cccc(OC)c2)cc1 (stereo unspecified)	56*	-5
COc1ccc(C)cc1NS(=O)(=O)c1cccc2cccnc12	-3	-1
O=C(C=Cc1cc2cc3c(cc2nc1Cl)OCO3)C1CC1	1	-8
CCc1csc(C2CCCN(C(=O)C3CCCC3)C2)n1 (stereo unspecified)	8	0
CCOC(=O)CC[C@H]1CC[C@]2(CCCN(C(=O)c3ccno3)C2)O1	78*	-3
CC(=O)Nc1ccc(C(=O)Nc2ccccc2C)cc1	6	-8
CC(C)n1c(CC2CCN(C(=O)c3cc(-c4cccs4)[nH]n3)C2)nc2cccnc21 (stereo unspecified)	19	-3
CC(C)(C)c1ccc(C(=O)N2N=C(c3ccc([N+](=O)[O-])cc3)CC2(O)C(F)(F)F)cc1 (stereo unspecified)	41	1
CC(C)C1C(=O)N(Cc2cn(Cc3ccco3)nn2)CCS(=O)(=O)N1Cc1ccc(-c2ccc(F)cc2)cc1 (stereo unspecified)	69*	-5
SMILES	mHTT-CaM PPI inh	Pf apPOL block
COc1cccc(-c2nc(C3CCN(C(=O)c4ccc(Br)cc4)CC3)no2)c1	49	2
CCN(C(=O)c1cc2cc3ccc(OC)cc3nc2o1)c1cccc(C(F)(F)F)c1	-5	-5
Cc1cccc2c(N3CCN(C)CC3)cc(C(=O)NCc3ccncc3)nc12	33	-6
O=C(O)c1ccccc1Nc1ccnc(N2CCOCC2)n1	0	-2
N#Cc1c(NC(=O)Cc2ccccc2)sc2c1CCCCC2	-4	-5
CCC(=O)N1CCN(S(=O)(=O)c2ccc(C)cc2)C1c1ccccc1 (stereo unspecified)	-10	-8
CCOc1ccccc1NC(=O)c1c(NCc2ccccn2)sc2c1CCC2	58*	-10
Cc1ccc(C(=O)N2CCC(C(=O)N3CCN(c4ccccc4F)CC3)CC2)cc1	6	57*
O=C(O)c1cccc(Nc2nc(-c3ccccc3)cs2)c1	16	1
COc1cccc(-c2nc(C3CCN(S(=O)(=O)c4ccc(C)c(C)c4)CC3)no2)c1	1	2
COCCn1c(SCC(=O)N2CCCC2)nc2c(c1=O)SC(C)C2 (stereo unspecified)	-1	8
COc1ccc(/C=C2/C(=O)N(c3ccc(Cl)c(Cl)c3)N=C2C)cc1OC	19	-2
Oc1ccccc1C=Nc1ccc(O)c(-c2nc3ccccc3s2)c1	32	1
COc1ccc(C2CC(c3cccc(C)c3)=NN2C(=O)CN2CCOCC2)cc1 (stereo unspecified)	66*	-3
CCc1cc(C(=O)COc2ccc(F)cc2)c(O)cc1O	-1	-4
COc1ccc(C2Oc3c(cc(Br)cc3OC)C=C2[N+](=O)[O-])cc1OC (stereo unspecified)	72*	-3
CN1c2ccccc2C(C)(C)C12C=Cc1cc(Br)cc([N+](=O)[O-])c1O2 (stereo unspecified)	x	-499
